# Reference: PubChem BioAssay AID1159580 (chemical genetic matrix, 2015)
# About 2,000 (36%) of roughly 5,500 compounds were called active. Roughly 18% stayed inconclusive and do not appear here. This is one part of the list. Unmarked numbers belong to inactive results. Rule as the data show it: active = normalized growth mostly below about 0.91 (no sharp cut-off); inconclusive = no clear call, values can overlap the other calls; inactive = mostly above about 0.92.
# Test: chemical genetic growth profiling, strain panel (AID 1159580);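 also: tested at 20 µM; growth read once vehicle control cultures reached saturation at 30 °C; 1 = growth at the plate median or of vehicle wells; lower values mean less growth of the strain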
# Details: S. cerevisiae deletion strains, growth OD
compound,measurement,setting,value
CC[C@]12CCCN3CCc4c(n(c5ccccc45)C(=O)C1)[C@@H]32,normalized growth,"locus YAL013W, strain DEP1, hits give low values",0.967
same,normalized growth,"locus YAL021C, strain ccr4, hits give low values",0.968
same,normalized growth,"locus YAL026C, strain drs2, hits give low values",1.04
same,normalized growth,"locus YAL030W, strain snc1, hits give low values",1.01
same,normalized growth,"locus YBL061C, strain skt5, hits give low values",1.01
same,normalized growth,"locus YBR009C, strain hhf1, hits give low values",1.01
same,normalized growth,"locus YBR021W, strain FUR4, hits give low values",1.07
same,normalized growth,"locus YBR023C, strain chs3, hits give low values",1
same,normalized growth,"locus YBR171W, strain sec66, hits give low values",0.999
same,normalized growth,"locus YBR229C, strain ROT2, hits give low values",1.02
same,normalized growth,"locus YBR231C, strain swc5, hits give low values",1.01
same,normalized growth,"locus YBR279W, strain paf1, hits give low values",1
same,normalized growth,"locus YCL011C, strain gbp2, hits give low values",1.01
same,normalized growth,"locus YCL016C, strain dcc1, hits give low values",0.983
same,normalized growth,"locus YCL029C, strain bik1, hits give low values",0.989
same,normalized growth,"locus YCL069W, strain vba3, hits give low values",1
same,normalized growth,"locus YCR088W, strain abp1, hits give low values",1.01
same,normalized growth,"locus YDL005C, strain med2, hits give low values",1
same,normalized growth,"locus YDL035C, strain GPR1, hits give low values",0.941
same,normalized growth,"locus YDL040C, strain nat1, hits give low values",1
same,normalized growth,"locus YDL074C, strain BRE1, hits give low values",0.9
same,normalized growth,"locus YDL101C, strain DUN1, hits give low values",0.977
same,normalized growth,"locus YDL134C, strain PPH21, hits give low values",0.951
same,normalized growth,"locus YDL185W, strain tfp1, hits give low values",0.953
same,normalized growth,"locus YDL192W, strain arf1, hits give low values",0.977
same,normalized growth,"locus YDR001C, strain nth1, hits give low values",0.998
same,normalized growth,"locus YDR069C, strain doa4, hits give low values",1.04
same,normalized growth,"locus YDR101C, strain arx1, hits give low values",0.98
same,normalized growth,"locus YDR137W, strain rgp1, hits give low values",1.15
same,normalized growth,"locus YDR150W, strain NUM1, hits give low values",0.988
same,normalized growth,"locus YDR159W, strain sac3, hits give low values",0.995
same,normalized growth,"locus YDR162C, strain NBP2, hits give low values",0.552 (active)
same,normalized growth,"locus YDR195W, strain ref2",1.01
same,normalized growth,"locus YDR297W, strain sur2, hits give low values",1.01
same,normalized growth,"locus YDR318W, strain mcm21, hits give low values",0.978
same,normalized growth,"locus YDR334W, strain swr1, hits give low values",1
same,normalized growth,"locus YDR335W, strain msn5, hits give low values",0.998
same,normalized growth,"locus YDR388W, hits give low values",0.993
same,normalized growth,"locus YDR392W, strain spt3, hits give low values",0.804
same,normalized growth,"locus YDR502C, strain sam2, hits give low values",0.984
same,normalized growth,"locus YEL003W, strain gim4, hits give low values",1
same,normalized growth,"locus YEL037C, strain rad23, hits give low values",0.993
same,normalized growth,"locus YEL061C, strain CIN8 (second series), hits give low values",1
same,normalized growth,"locus YEL061C, strain CIN8, hits give low values",0.992
same,normalized growth,"locus YER015W, strain faa2, hits give low values",0.997
same,normalized growth,"locus YER016W, strain bim1, hits give low values",0.999
same,normalized growth,"locus YER110C, hits give low values",0.975
same,normalized growth,"locus YER111C, strain swi4, hits give low values",0.998
same,normalized growth,"locus YER155C, strain BEM2 (second series), hits give low values",0.976
same,normalized growth,"locus YER155C, strain BEM2, hits give low values",1.01
same,normalized growth,"locus YER167W, strain BCK2, hits give low values",1
same,normalized growth,"locus YFR010W, strain ubp6, hits give low values",1.01
same,normalized growth,"locus YGL078C, strain dbp3, hits give low values",0.983
same,normalized growth,"locus YGL086W, strain mad1, hits give low values",0.992
same,normalized growth,"locus YGL167C, strain pmr1, hits give low values",0.98
same,normalized growth,"locus YGL173C, strain kem1, hits give low values",1.02
same,normalized growth,"locus YGL227W, strain vid30, hits give low values",1.01
same,normalized growth,"locus YGL240W, strain doc1, hits give low values",0.999
same,normalized growth,"locus YGL248W, strain PDE1, hits give low values",0.857 (active)
same,normalized growth,"locus YGL253W, strain hxk2, hits give low values",1.03
same,normalized growth,"locus YGR135W, strain pre9, hits give low values",0.97
same,normalized growth,"locus YGR252W, strain gcn5, hits give low values",1.03
same,normalized growth,"locus YHR013C, strain ard1, hits give low values",0.98
same,normalized growth,"locus YHR027C, strain rpn1, hits give low values",1
same,normalized growth,"locus YHR030C, strain SLT2, hits give low values",0.885 (active)
same,normalized growth,"locus YHR079C, strain IRE1 (second series), hits give low values",0.982
same,normalized growth,"locus YHR094C, strain hxt1, hits give low values",0.99
same,normalized growth,"locus YHR129C, strain ARP1, hits give low values",0.993
same,normalized growth,"locus YHR142W, strain chs7, hits give low values",1.01
same,normalized growth,"locus YHR200W, strain rpn10, hits give low values",0.981
same,normalized growth,"locus YIL066C, strain RNR3, hits give low values",0.987
same,normalized growth,"locus YIL073C, strain SPO22, hits give low values",0.692
same,normalized growth,"locus YIL125W, strain kgd1, hits give low values",0.989
same,normalized growth,"locus YIR030C, strain dcg1, hits give low values",0.978
same,normalized growth,"locus YJL092W, strain hpr5, hits give low values",0.997
same,normalized growth,"locus YJL095W, strain BCK1 (second series), hits give low values",0.996
same,normalized growth,"locus YJL095W, strain BCK1, hits give low values",0.956
same,normalized growth,"locus YJL115W, strain asf1, hits give low values",0.994
same,normalized growth,"locus YJL129C, strain trk1, hits give low values",1.01
same,normalized growth,"locus YJL134W, strain LCB3, hits give low values",0.993
same,normalized growth,"locus YJL154C, strain vps35, hits give low values",0.993
same,normalized growth,"locus YJL164C, strain tpk1, hits give low values",0.984
same,normalized growth,"locus YJL166W, strain qcr8, hits give low values",1.01
same,normalized growth,"locus YJL168C, strain set2, hits give low values",0.992
